Experimental data as given in PubChem BioAssay (NCATS).
Inconclusive results are not listed. Where a call stands in place of a potency, no number is given. Calls of active or inactive are those of the source. Calls follow the shape of the dose curve; as a rule, active = well fitted inhibition curve with a large enough effect; inconclusive = small, poorly fitted or top-dose-only effect; inactive = flat fitted curve, though single readings scatter.

Test system: CRL-7250
Test: qHTS assay to identify novel small-molecules to repurpose for Merkel cell carcinoma treatment (AID 1296009); also: nearly all actives have a fitted effect of over 60% in size
Conditions: MCC and control cell lines, CellTiter-Glo viability, 72 h; series mostly up to 92 µM
In short: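 qHTS format: cells treated with library compounds in DMSO across 8 (NPC) or 11 (MIPE) concentrations. Readout after 72 hr at 37 degree celsius was CellTiter-Glo luminescence.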

Compound	Potency	outcome
CC(=O)OC1C(OC(=O)c2ccccc2)C2C(C)(C)CCC(OC(C)=O)C2(C)C23CCC(C)(C2)C(=O)CC13 (stereo not given)	inactive	
COc1cccc2c1CCC[C@H]2CN(C)CCc1ccc2ccoc2c1	inactive	
Cc1onc(-c2ccccc2Cl)c1C(=O)N(C)c1ccc(Cl)cc1	inactive	
COc1cc(C2OCC3(O)C(c4ccc(O[C@@H]5O[C@H](CO)[C@@H](O)[C@H](O)[C@H]5O)c(OC)c4)OCC23O)ccc1O (stereo not given in full)	inactive	
O=S(=O)(NC1CCC(c2cc(F)ccc2F)(S(=O)(=O)c2ccc(Cl)cc2)CC1)C(F)(F)F (stereo not given)	inactive	
Cc1cc(O)cc(O[C@@H]2O[C@H](CO)[C@@H](O)[C@H](O)[C@H]2O)c1	inactive	
C=C1C(=O)O[C@@H]2C[C@H](C)[C@@]3(O)C=C(C(C)=O)[C@]4(CC3C[C@H]12)C(=O)O[C@H]1C[C@@H](C)C(CCC(C)=O)=CC[C@H]14 (stereo not given in full)	inactive	
OC[C@H]1O[C@@H](OCc2ccccc2)[C@H](O[C@@H]2OC[C@@H](O)[C@H](O)[C@H]2O)[C@@H](O)[C@@H]1O	inactive	
C=C(C(=O)OC)[C@]12O[C@@](C)(CC[C@@]3(O)/C(=C\C)C(=O)O[C@]3(C)C[C@@H]1OC(=O)C(CO)CN1CCCC1C(=O)O)CC2=O (stereo not given in full)	inactive	
H-DPPDPDRFYGMM-NH2	inactive	
CC1CCC2(C(=O)O)CCC3(C)C(=CCC4C5(C)CCC(OC(=O)/C=C/c6ccccc6)C(C)(C)C5CCC43C)C2C1C (stereo not given)	inactive	
O=C1NC(Cc2ccccc2)C(=O)N2CCCC12 (stereo not given)	inactive	
C=CC(=O)N1CC(N2CCN(C(=O)CNc3cc(C4CC4)c(Cl)cc3O)CC2)C1	inactive	
C=CC1(C)CC(OC(=O)/C(C)=C\COC(C)=O)C(C(=C)C(=O)O)C(O)C1C(=C)CO (stereo not given)	inactive	
CC(=O)OCC1OC(O[C@H]2CC[C@@]3(C)C(CC[C@]4(C)C3CC=C3[C@@H]5CC(C)(C)CC[C@]5(C(=O)O)CC[C@]34C)[C@]2(C)CO)C(O)C(O)C1OC1OC(C)C(O)C(OC2OCC(O)C(O)C2O)C1O (stereo not given in full)		inactive [at 9.27 µM]
C=Cc1cc2oc(-c3ccc(O)c(F)c3)nc2cc1O	inactive	
Cc1ccc(C)c(NC(=O)CNS(=O)(=O)c2ccc3[nH]c(=O)oc3c2)c1	inactive	
FC(F)(F)c1cc(C(F)(F)F)c2ccc3nc(-c4nnco4)cn3c2n1	inactive	
CC(C)/C=C1/NC(=O)C(C(C)C)n2c1nc1c(O)cccc1c2=O (stereo not given)	inactive	
CC(C)=C[C@@H]1[C@H](CO[C@@H]2O[C@H](CO)[C@@H](O)[C@H](O)[C@H]2O)C1(C)C	inactive	

Compound	Potency	outcome
O=C(Nc1ccc(-c2ccc(Cl)c(Cl)c2)cc1)C1=C(O)c2ccccc2S(=O)(=O)N1	inactive	
C=CC(C)(O)CC/C=C(\C)C(=O)O[C@@H]1[C@@H](O)[C@H](OC(C)(C=C)CC/C=C(\C)C(=O)O)O[C@H](CO)[C@H]1OC(=O)/C(C)=C/CCC(C)(O)C=C (stereo not given in full)	inactive	
COc1cc(/C=C/C(=O)O)ccc1O[C@@H]1O[C@H](CO)[C@@H](O)[C@H](O)[C@H]1O[C@@H]1OC[C@](O)(CO)[C@H]1O	inactive	
CC1(CO)CC[C@]2(C(=O)O[C@@H]3O[C@H](CO)[C@@H](O)[C@H](O)[C@H]3O)CC[C@]3(C)C(=CCC4[C@@]5(C)C[C@H](O)[C@H](O[C@@H]6OC[C@@H](O)[C@H](O)[C@H]6O)[C@@](C)(CO)C5CC[C@]43C)C2C1 (stereo not given in full)		inactive [at 9.27 µM]
Cc1cccc(NC(=O)CN2CCC(c3ccccn3)CC2)c1	inactive	
CC(O)C/C=C/C=C/C(=O)OC1C=C2COC(=O)C2(O)C2(C)CCCC(C)(C)C12 (stereo not given)	inactive	
CC(F)(F)CN1CCOc2c(nn(-c3ccccc3Cl)c2-c2ccc(Cl)cc2)C1=O	inactive	
COC1CC(O[C@H]2CC[C@@]3(C)C(=CC[C@]4(O)C3[C@H](OC(C)=O)[C@@H](OC(=O)c3ccccc3)[C@]3(C)[C@@H](C(C)=O)CC[C@@]34O)C2)OC(C)C1OC1CC(OC)C(OC2CC(OC)C(OC3OC(C)C(OC4OC(CO)C(O)C(O)C4O)C(OC)C3O)C(C)O2)C(C)O1 (stereo not given in full)		inactive [at 9.27 µM]
COc1ncc2cc(C(=O)Nc3cc(C(=O)NCc4cccc(Cl)c4)ccc3Cl)c(=O)[nH]c2n1	inactive	
CC1=C2C(=O)C=C(CO[C@@H]3O[C@H](CO)[C@@H](O)[C@H](O)[C@H]3O)[C@@H]2[C@H]2OC(=O)[C@H](C)[C@@H]2[C@@H](O)C1	inactive	
COc1cc2ncnc(Nc3ccc(O)cc3)c2cc1OC	inactive	
CO[C@H]1c2cc(C(C)C)c(O)c(O)c2[C@@]23CCCC(C)(C)C2[C@@H]1OC3=O (stereo not given in full)	inactive	
CC(=O)O[C@H]1C[C@@H](O)C(C)(C)C2C[C@@H](OC(C)=O)[C@@]3(C)C4=CCC(C(CO)CC(O)C5OC5(C)C)[C@]4(C)CCC3[C@]21C (stereo not given in full)	inactive	
C[C@@H]1O[C@@H](O[C@H]2[C@H](O)[C@@H](O)[C@H](OC[C@H]3O[C@@H](OC(=O)[C@]45CCC(C)(C)C[C@H]4C4=CCC6[C@@]7(C)CC[C@H](O[C@@H]8OC[C@H](O)[C@H](O[C@@H]9O[C@H](CO)[C@@H](O)[C@H](O)[C@H]9O)[C@H]8O)[C@@](C)(CO)C7CC[C@@]6(C)[C@]4(C)CC5)[C@H](O)[C@@H](O)[C@@H]3O)O[C@@H]2CO)[C@H](O)[C@H](O)[C@H]1O (stereo not given in full)		inactive [at 9.27 µM]
C[C@@H]1C(=O)O[C@H]2[C@H]1CC[C@@]1(C)C(=O)C=C[C@](C)(O)[C@H]21	inactive	
CCCCCCc1cccc(NC(=O)[C@H](N)CCP(=O)(O)O)c1		inactive [at 9.27 µM]
CC1(C)CC=C(c2cnc3ccccc3c2)c2cc(C(=O)Nc3ccc(C(=O)O)cc3)ccc21	inactive	
C=C1C[C@@]23CCC4[C@@](C)(CCC[C@@]4(C)C(=O)OC)C2CC[C@@H]1C3 (stereo not given in full)	inactive	
CC(C)(O)c1ccc2c(c1)ncn2-c1cccc(-c2ccccc2C#N)c1	inactive	
C=C1CC[C@H]2[C@@H](/C=C(\C)C(=O)[C@@]3(OC(C)=O)C[C@H](C)[C@H](OC(C)=O)[C@@H]3[C@H]1OC(C)=O)C2(C)C	inactive	
